Screening results as filed in PubChem BioAssay.
3T3 cytotox: kills NIH 3T3 cells; actives 4.3% (n = 94,000); Potency, µM (highest dose often 96.7 µM), for inactives: at the top dose activity change, negative = cytotoxicity, usual class: inhibitors; NIH 3T3 viability, CellTiter-Glo ATP luminescence, 48-72 h; note: % is set by controls: 0 for no effect and ±100 for the full control effect; nearly all actives have a fitted effect of over 55% in size
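First NIH 3T3 cells are plated at 400 cells/well; next compound is pinned in; then plates incubate 48 or 72 hr at 37 °C; finally CellTiter-Glo is added and luminescence read after 10 min.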
HEK293 tox: kills HEK 293 cells; HEK 293 viability, ATP luminescence (CellTiter-Glo), 48-72 h; Potency, µM (titrated, usually from 115 µM), for the others: top-dose activity change, negative = cytotoxicity, actives largely listed as inhibitors; actives 6.6% (n = 94,000); AID 1345083; note: % is set by controls: 0 for no effect and ±100 for the full control effect; nearly all actives have a fitted effect of over 60% in size
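qHTS cytotoxicity; HEK 293, 250 cells/well; compound pinned; 48 or 72 hr, 37 degree Celsius, 5% CO2, 95% humidity; CellTiter-Glo, 10 min RT; luminescence (ATP).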
HEK293 viab: counter-screen for SNCA expression inhibitors: cell viability | HEK-293-SNCA-luc viability, GF-AFC fluorescence, 24 h | Potency, µM (doses to about 57.1 µM), inactives show at the highest dose activity change, negative = cytotoxicity, actives largely listed as cytotoxic | actives 0.12% (n = 150,000) | AID 1671193;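 note: 0% = DMSO-treated cells and -100% = medium-only wells without cells; nearly all actives have a fitted effect of over 30% in size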
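HEK-293-SNCA-luc cells (1500/well) plated 24 h, then exposed 24 h to a dilution series; GF-AFC added 30 min at 37C, fluorescence 405/540 nm; normalised to medium-only and DMSO wells, Hill fit.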
SNCA expr inh: inhibitors of alpha-synuclein (SNCA) gene expression | HEK-293 SNCA-luciferase knock-in, luminescence, 24 h | Potency, µM (top dose mostly 57.2 µM), inactives show at the top dose activity change, negative = inhibition, hits mostly inhibitors | actives 0.17% (n = 140,000) | AID 1671194;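 note: plate controls were DMSO cells for no effect and cell-free wells for full effect; nearly all actives have a fitted effect of over 45% in size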
FLuc inh: inhibitors of firefly (Photinus pyralis) luciferase. P08659. AID 1347043. Potency, µM (titrated, usually from 115 µM), hits mostly inhibitors. actives 2.5% (n = 76,000). purified P. pyralis luciferase, luminescence, biochemical; note: % is set by controls: 0 for no effect and ±100 for the full control effect; nearly all actives have a fitted effect of over 65% in size
Target sequence (P08659 whole entry, looked up): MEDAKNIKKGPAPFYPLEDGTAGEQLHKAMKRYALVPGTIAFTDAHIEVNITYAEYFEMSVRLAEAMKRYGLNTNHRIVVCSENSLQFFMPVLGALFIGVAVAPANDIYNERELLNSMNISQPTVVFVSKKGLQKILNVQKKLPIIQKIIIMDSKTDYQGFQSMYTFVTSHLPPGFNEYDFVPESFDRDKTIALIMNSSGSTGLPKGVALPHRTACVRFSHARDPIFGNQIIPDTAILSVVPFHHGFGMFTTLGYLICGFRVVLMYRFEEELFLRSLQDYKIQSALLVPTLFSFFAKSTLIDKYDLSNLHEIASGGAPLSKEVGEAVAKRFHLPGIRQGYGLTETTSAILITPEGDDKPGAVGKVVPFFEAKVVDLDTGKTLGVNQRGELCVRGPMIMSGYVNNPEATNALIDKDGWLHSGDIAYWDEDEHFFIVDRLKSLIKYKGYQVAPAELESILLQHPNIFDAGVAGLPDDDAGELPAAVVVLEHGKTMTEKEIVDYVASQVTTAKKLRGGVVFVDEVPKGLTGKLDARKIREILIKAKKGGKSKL
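Biochemical qHTS: compound (6-point titration) added to 10uM D-luciferin plus 10uM ATP in Tris acetate pH 7.5 buffer with Mg, Tween-20 and BSA, then purified enzyme at 10nM; light output imaged.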
NPR1 antag: blocks ANP-stimulated signaling of human Npr1 receptor; P16066; HEK293 hNpr1 GloSensor cGMP, ANP-stimulated luminescence; Potency, µM (highest dose often 46.3 µM), without a hit: at the highest dose activity change, negative = inhibition, hits mostly inhibitors; actives 1.6% (n = 76,000); AID 1347048; calls by dose curve; note: % is set by controls: 0 for no effect and ±100 for the full control effect; nearly all actives have a fitted effect of over 60% in size
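HEK293 cells stably expressing human Npr1 and cGMP GloSensor pGS-40F, loaded 2 h with 2% GloSensor reagent, given compound 30 min at room temperature. Luminescence read before and 20 min after 0.1 nM hNppA.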
NPR1 antag cnf: hNpr1 antagonism, confirmation assay; shares compounds with NPR1 antag; HEK293 hNpr1 cGMP GloSensor luminescence, ANP-stimulated; Potency, µM (top dose mostly 57.6 µM), without a hit: at the top dose activity change, negative = inhibition, hits mostly inhibitors; actives 76% (n = 1,400); AID 1347044; calls by dose curve; note: nearly all actives have a fitted effect of over 70% in size
Npr2 selectivity: selectivity test of Npr1 antagonists against human Npr2. Potency, µM (titrated, usually from 57.6 µM), inactives show at the top dose activity change, negative = inhibition, most hits filed as inhibitors. shares compounds with NPR1 antag. actives 67% (n = 1,400). HEK293 hNpr2 GloSensor cGMP luminescence, CNP-stimulated; calls by dose curve; note: nearly all actives have a fitted effect of over 70% in size
FLuc counter: inhibits firefly luciferase, false Npr1 antagonist flag. shares compounds with NPR1 antag. purified FLuc enzyme, luminescence, Km substrate. Potency, µM (top dose mostly 57.6 µM), inactives show at the highest dose activity change, negative = inhibition, actives largely listed as inhibitors. actives 0.7% (n = 1,400); note: 0% is about no effect
GloSensor ctrl: control cell line activity, Npr1 antagonist counter-screen. HEK293 GloSensor cGMP, SNP-stimulated, luminescence. actives 69% (n = 1,400). AID 1347051. Potency, µM (top dose mostly 57.6 µM), for inactives: at the top dose activity change, negative = inhibition, most hits filed as inhibitors. shares compounds with NPR1 antag; calls by dose curve; note: % is set by controls: 0 for no effect and ±100 for the full control effect; nearly all actives have a fitted effect of over 70% in size
Active calls of the source: *; i = inactive; ? = inconclusive; · = no result shown; [ ] = another dose, or the depositor's remark. Shown are actives, neighbours in structure and some others; about 7.4% of the full set was active somewhere. Unless noted, calls come from the whole dose curve; as a rule, active = well fitted curve in the direction sought with a large enough effect; inconclusive = small, poorly fitted or top-dose-only effect, or another doubt; inactive = no such curve, though single readings can be large; an effect the other way counts as inactive or inconclusive. Potency is the fitted concentration of half-maximal effect.

SMILES	3T3 cytotox	HEK293 tox	HEK293 viab	SNCA expr inh	FLuc inh	NPR1 antag	NPR1 antag cnf	Npr2 selectivity	FLuc counter	GloSensor ctrl
O=C(Nc1ccc(F)c(Cl)c1)c1cc2n(n1)CC(c1ccc3c(c1)OCO3)OC2 (stereo not given)	?	44.7µM*	-6.2%	-4.4%	i	?	27.3µM*	?	-8.6%	?
COCCC(=O)N1CCC(C2CCN(C(C)=O)CC2)C1 (stereo not given)	-4.6%	-0.3%	-7.0%[12.5 µM]	-4.6%	i	2.8%	·	·	·	·
COc1cccc(CC(=O)N2CCc3c(c(-c4nncn4C(C)C)nn3C)C2)c1	i	i	5.6%	-9.9%	·	·	·	·	·	·
O=C1c2c(nc(CNCc3cccc(Cl)c3)n2Cc2ccccc2)NCCN1CC1CC1	?	?	-1.6%	-3.4%	i	-2.4%	·	·	·	·
CC(C)(C)C(=O)N[C@H]1C[C@@H](Cc2cc(CN3CCN(c4ccccc4)CC3)on2)C1(C)C	-33.6%	?	5.7%	-21.0%	i	11.2µM*	19.3µM*	17.2µM*	-1.4%	12.2µM*
Cc1ccccc1CC(=O)N1CCN(C(=O)c2nnn3c2COC(c2ccc(Cl)cc2)C3)CC1 (stereo not given)	35.5µM*	28.2µM*	-19.9%	?	i	14.1µM*	19.3µM*	21.7µM*	3.9%	19.3µM*
COc1cc(Cl)ccc1C(=O)N1CCN(C(=O)c2nnn3c2COC(c2ccccc2)C3)CC1 (stereo not given)	?	?	?	?	i	?	21.7µM*	?	2.9%	30.6µM*
COc1ccc(-c2noc(CC3CCN(C(=O)c4cc(F)cc(F)c4)CC3)n2)cc1	?	?	-16.0%	-4.8%	i	6.31µM*	5.44µM*	6.11µM*	2.4%	5.44µM*
COc1cccc(CN2CCC(Oc3ccc(-c4noc(C5CC5)n4)cc3)C2)c1 (stereo not given)	?	39.8µM*	6.3%	35.6%	i	11.2µM*	?	?	-18.6%	27.3µM*
O=S(=O)(c1cccnc1)N1CC(c2noc(C3CCCN3CC3CC3)n2)C1 (stereo not given)	-18.2%	?	?	31.2%	i	0.8%	·	·	·	·
Clc1ccc(Nc2cnc3ccc(-c4ccccc4)nn23)nc1	?	?	19.5%[87.6 µM]	46.5%[87.6 µM]	i	?	·	·	·	·
Cc1nn2c(c1-c1ccccc1Oc1ccccc1)N(C(=O)Cc1ccc3c(c1)OCO3)CCC2	?	?	-2.7%	-28.1%	i	7.94µM*	10.9µM*	5.44µM*	-4.2%	-23.9%
COc1ccc(-c2nc(CC3CCN(C(=O)c4n[nH]c(=O)c5ccccc45)C3)no2)cc1 (stereo not given)	?	31.6µM*	?	-28.5%	i	10µM*	12.2µM*	10.9µM*	-0.1%	8.62µM*
O=C(c1ccncc1)N1CCCC2(CN[S+](=O)([O-])c3cccnc3N2)C1 (stereo not given)	-1.6%	i	·	·	·	·	·	·	·	·
CCOc1ccc(CN2CCCC(COc3ccccc3C(=O)NC(C)C)C2)cc1 (stereo not given)	?	?	-19.8%	-7.7%	i	-0.3%	·	·	·	·
O=C(NCC1CC1)c1nc2c(o1)CCN(Cc1ccc3c(c1)CCO3)CC2	?	?	1.5%[87.6 µM]	4.4%[87.6 µM]	i	25.1µM*	44.4µM*	?	1.9%[86.2 µM]	35.3µM*
COc1ccc(C2(C(=O)N3CCC(Cc4nc(-c5ccc(F)cc5)no4)CC3)CC2)cc1	?	?	-16.1%	?	i	5.62µM*	4.85µM*	6.11µM*	0.3%	6.11µM*
O=C(c1cccc(Cl)c1)N1CCN(C(=O)c2nnn3c2COC(c2ccc(F)cc2)C3)CC1 (stereo not given)	?	?	2.6%	1.6%	i	12.6µM*	24.3µM*	24.3µM*	0.4%	24.3µM*
Cc1cc(C)cc(-c2ccc(CN3CCCC3C(=O)Nc3ccc(F)cc3)cc2)c1 (stereo not given)	?	?	-6.7%	0.7%	·	·	·	·	·	·
CC(C)Cc1nc2nccc(-c3ccc4c(c3)OCCCO4)n2n1	?	?	0.1%	6.5%	i	-1.7%	·	·	·	·
O=C(NCc1ccc(F)cc1F)C1CCN(C(=O)c2ccc(-c3cncnc3)cc2)CC1	-25.3%	4.4%	0.5%	0.7%	·	·	·	·	·	·
Cc1cc(C)c(NC(=O)Cn2c(N(C)Cc3ccccc3)nc(C)cc2=O)c(C)c1	?	?	-8.6%	-21.5%	i	-21.1%	·	·	·	·
COc1ccc(N2CC(C(=O)N3CCC(C(=O)N4CCC(C#N)CC4)C3)NC2=O)cc1 (stereo not given)	3.3%	i	-16.2%	-0.7%	i	7.8%	·	·	·	·
CC(=O)Nc1ccc(CN2C[C@H](O)C[C@H]2c2nc(-c3cccc([N+](=O)[O-])c3)no2)cc1	?	-20.4%[172 µM]	-1.8%[87.6 µM]	32.9%[87.6 µM]	i	-6.8%[70.6 µM]	·	·	·	·
O=C(c1ccc(C(F)(F)F)cc1)N1CCC2(CNc3ccccc3[S+](=O)([O-])N2)C1 (stereo not given)	?	?	?	10.1%	i	?	21.7µM*	?	-1.9%	17.2µM*
